KB-V1 MDR tox – qHTS assay for MDR1-selective chemotherapeutics: Primary screen using the drug-selected MDR subline cells KB-V1. KB-V1 MDR cells viability, CellTiter-Glo, 72 h. Potency, µM (top dose mostly 46.1 µM), hits mostly cytotoxic. 400,000 compounds, 3.4% hits; also: % is scaled to controls: 0 for no effect and ±100 for the full control effect; nearly all actives have a fitted effect of over 60% in size
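Cytotoxicity toward P-gp-expressing KB-V1 cells was determined as loss of CellTiter-Glo luminescence after 72 h at 37 degrees C. Compounds were tested in quantitative HTS format across a concentration range, with curves fitted to normalized data.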
HT1080 IDH1KD tx – qHTS for induction of synthetic lethality in tumor cells producing 2HG: qHTS for the HT-1080-IDH1KD cell line. HT-1080 IDH1 knockdown viability, ATP luminescence, 48 h. Potency, µM (top dose mostly 46.1 µM), for the others: top-dose activity, negative = toxicity, most hits filed as cytotoxic. 360,000 compounds, 2% hits. AID 686971, 2013;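 also: 0% = DMSO wells and -100% = cell-free medium wells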
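Luminescent ATP read-out (CellTiter-Glo, 10 min at room temperature) after 48 h compound exposure at 37 °C gave viability of IDH1-knockdown HT-1080 cells. Activity was normalised to DMSO and cell-free wells, then fitted as concentration-response curves.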
KB-3-1 tox – qHTS assay for MDR1-selective chemotherapeutics: Primary screen using the parental adenocarcinoma cell KB-3-1. KB-3-1 viability, CellTiter-Glo ATP luminescence, 72 h. Potency, µM (series often up to 46.1 µM), usual class: cytotoxic. 400,000 compounds, 1.4% hits; also: % is scaled to controls: 0 for no effect and ±100 for the full control effect; nearly all actives have a fitted effect of over 60% in size
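Cytotoxicity measured as CellTiter-Glo luminescence after 72 h at 37 C. Compound titrations were pinned onto drug-naive KB-3-1 parental adenocarcinoma cells grown in DMEM with 10% FBS, and normalized data fitted to concentration-response curves.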
TGFb SMAD3 inh – qHTS for Inhibitors of TGF-b. HepG2 CAGA-GFP TGF-b/SMAD3 reporter, GFP fluorescence, 18 h; TGF-beta stimulated, 500 pg/mL final. 410,000 compounds, 1.2% hits. Potency, µM (doses to about 46.1 µM), for the others: at the highest dose activity, negative = inhibition, usual class: inhibitors; also: % is scaled to controls: 0 for no effect and ±100 for the full control effect; nearly all actives have a fitted effect of over 65% in size
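Read-out: total well GFP (ex488/em500-530) summed from mean per-cell fluorescence. Cells: HEPG2 CAGA-GFP, 1% FBS DMEM, 18 h at 37 degrees C with 500 pg/mL final TGF-beta. Unstimulated wells served as the full-inhibition control; stimulated DMSO wells = 0%.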
HT1080-NT tox – qHTS for induction of synthetic lethality in tumor cells producing 2HG: qHTS for the HT-1080-NT fibrosarcoma cell line. Potency, µM (doses to about 46.1 µM), for the others: top-dose activity, negative = less viability, actives largely listed as cytotoxic. 360,000 compounds, 1.6% hits. HT-1080-NT fibrosarcoma viability, CellTiter-Glo ATP luminescence, 48 h;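 also: NT is the 2HG producing partner of a matched IDH1 knockdown line; 0% = DMSO-treated cells and -100% = media-only wells without cells; nearly all actives have a fitted effect of over 55% in size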
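Viability by CellTiter-Glo luminescence after 48 h compound exposure at 37C of HT-1080-NT cells (750/well, RPMI, 5% FBS). % activity scaled between DMSO wells and medium-only wells, then curve-fitted and categorized by curve class.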
HepG2 viability – qHTS for Inhibitors of TGF-b: Cytotox Counterscreen; HepG2 CAGA-GFP viability, ATP luminescence, 18 h; Potency, µM (titrated, usually from 46.1 µM), without a hit: at the highest dose activity change, negative = cytotoxicity, actives largely listed as cytotoxic; 410,000 compounds, 0.76% hits; AID 588856, 2011
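CellTiter-Glo luminescence gave cytotoxicity after 18 hours at 37 degrees C. The cells were HepG2 CAGA-GFP in 1% FBS DMEM, stimulated with 500 pg/mL TGF-beta after compound addition. %Activity was normalised to no-cell wells (complete cell-killing) and DMSO (no toxicity), and curves were fitted and classified.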
Numbers without * were called inactive; i = inactive; u = inconclusive; x = no result shown; [ ] = another dose, or the depositor's remark. Shown are actives, neighbours in structure and some others; about 6.6% of the full set was active somewhere. Calls follow the shape of the dose curve; as a rule, active = well fitted curve in the direction sought with a large enough effect; inconclusive = small, poorly fitted or top-dose-only effect, or another doubt; inactive = no such curve, though single readings can be large; an effect the other way counts as inactive or inconclusive. Potency is read from the fitted curve at half-maximal effect.

SMILES | KB-V1 MDR tox | HT1080 IDH1KD tx | KB-3-1 tox | TGFb SMAD3 inh | HT1080-NT tox | HepG2 viability
C[C@@H]1CCCCCCCCC(=O)OCCN(C(=O)OC(C)(C)C)[C@H](C)CCCCCCCCC(=O)OCCN1C(=O)OC(C)(C)C | i | -5.1% | i | 14.9% | 1.5% | 11.5%
COc1ccccc1NC(=O)C1=C(C)Nc2c(C(=O)Nc3cccc(C)c3)cnn2C1c1ccccc1Cl (configuration not stated) | x | x | x | -10.3% | x | 0.9%
Cc1cccc(OCCSc2nnc(-c3ccoc3C)n2C)c1 | 18.4µM* | 13.1% | i | -3.6% | 5.9% | 2.4%
CCOC(=O)c1[nH]c(C)c(C(=O)OCC(=O)NCc2ccc(OC)c(OC)c2)c1C | i | -4.3% | i | 3.0% | 0.8% | -24.9%
CCCN(CCC)C(=O)Cn1c(=O)n(CCCCCC(=O)NCc2ccccc2Cl)c(=O)c2sccc21 | x | x | x | 27.8% | x | 1.1%
CCC(C)NCCC(=O)Nc1ccc(Cl)c(S(=O)(=O)Nc2ccc(Cl)cc2)c1 (configuration not stated) | i | 14.6µM* | i | 3.9% | u | 3.2%
CC1=Nc2ccccc2/C1=C/c1sc(=N)n(-c2nccs2)c1O | i | u | 7.31µM* | 30.7% | -23.7% | -14.7%
COc1ccc(-n2c(SCC(=O)Nc3cccc(C)c3C)nc3c([nH]c4ccccc43)c2=O)cc1 | x | x | x | -15.0% | x | -17.7%
BrC(=C\c1ccccc1)/C=N/Nc1ccc2nncn2n1 | u | u | i | 4.8% | -8.2% | -19.2%
Cc1cccc(OCC(=O)NCc2ccccc2)c1 | i | 13.8% | i | 2.3% | 15.7% | -15.1%
COc1ccc(CNC(=S)Nc2ccc3nc(N4CCN(C)CC4)cc(C)c3c2)cc1 | i | u | i | u | 16.4µM* | -50.7%
O=C(/C=C/Nc1cccc(C(F)(F)F)c1)c1ccc(Oc2ncccn2)cc1 | 20.6µM* | 1.3% | i | -4.9% | 2.0% | -9.0%
Cc1cccc(C)c1OCc1cc(C(=O)N2CCC(c3ccncc3)CC2)no1 | i | -18.7% | i | u | u | -15.0%
O=C(Oc1ccccc1C(=O)Nc1ccccc1)c1ccccc1Br | 16.4µM* | 7.31µM* | 11.6µM* | 0.0% | u | -23.5%
O=c1ccc2c([nH]1)CCCCCCCCCC2 | 7.31µM* | -5.7% | u | -1.8% | -5.1% | -8.3%
COc1ccc(C(C)NC(=O)c2cccc([N+](=O)[O-])c2)cc1OC (configuration not stated) | 16.4µM* | 0.0% | i | 7.5% | -2.3% | 14.7%
O=C(Cn1c(=O)oc2ccccc21)NCc1ccccc1Cl | x | x | x | 0.0% | x | 1.5%
Nc1[nH]c(C(=O)c2ccccc2)c(-c2ccc(C(F)(F)F)cc2)c1C(=O)NCc1ccc(Cl)cc1Cl | i | 0.6% | i | x | -13.5% | x
COc1ccc(-c2nc3ccccc3[nH]2)cc1 | u | 11.2µM* | u | 8.1% | 10µM* | 7.94µM*
COc1ccc(C)cc1S(=O)(=O)n1cnc(C)c1 | i | -0.1% | i | 21.1% | 1.8% | 9.5%
Cc1ccc(S(=O)(=O)N2CCCc3cc(NC(=O)c4ccc(C(C)(C)C)cc4)ccc32)cc1 | i | x | i | 2.3% | x | 0.7%
CCOC(=O)N1CCN(S(=O)(=O)c2ccc(C(=O)Nc3sc4c(c3C(=O)OC)CCN(C)C4)cc2)CC1 | u | u | u | 0.0% | 18.4µM* | -54.0%
CCc1nnc(NC(=O)CSc2ncnc3c2oc2ccccc23)s1 | i | 17.4% | i | -4.3% | 0.0% | 0.1%
COc1ccc2c(Sc3ccc(C)cc3)c(C(=O)NCC(C)c3ccccc3)[nH]c2c1 (configuration not stated) | i | x | i | 23.1% | x | 5.5%
COc1ccc(CCNCC(O)COc2ccc(OC)cc2C(C)(C)C)cc1 (configuration not stated) | i | 18.4µM* | i | u | u | -169.3%
SMILES | KB-V1 MDR tox | HT1080 IDH1KD tx | KB-3-1 tox | TGFb SMAD3 inh | HT1080-NT tox | HepG2 viability
Cc1c(C(=O)NCCSCc2ccc(Cl)cc2Cl)cccc1[N+](=O)[O-] | 25.9µM* | u | u | -3.4% | u | -30.4%
CCCCOC(=O)c1ccc(NC(=O)/C(C#N)=C/c2ccc(-c3ccccc3)o2)cc1 | i | x | i | 0.3% | x | -13.5%
Cc1ccc(-c2nnn(CC(=O)N(Cc3cccs3)C(C(=O)NC3CCCC3)c3ccncc3)n2)cc1 (configuration not stated) | i | u | i | u | 15.8µM* | -17.9%
Cc1ccc(NC(=O)c2ccco2)c(OCc2cc(=O)n3cc(C)sc3n2)c1 | x | x | x | -8.4% | x | -17.6%
COc1ccc(CCNC(=O)CCn2c(=O)c3ccccc3n(Cc3ccccc3C)c2=O)cc1OC | i | x | i | 0.0% | x | 1.3%
O=C(COc1ccccc1F)N1CCN(S(=O)(=O)/C=C/c2ccccc2)CC1 | 14.6µM* | 15.3% | i | -2.6% | 10.0% | 9.3%
CCCCn1c(N)c(N(CCOC)C(=O)CC(NC(=O)c2ccccc2Cl)c2ccccc2)c(=O)[nH]c1=O (configuration not stated) | i | 4.9% | i | -1.9% | 7.8% | -7.6%
CN(CCOc1ccccc1)CC(O)COc1ccccc1 (configuration not stated) | i | -9.0% | i | 2.6% | -6.0% | -6.0%
Fc1ccc(-n2cc(CNCCc3ccncc3)c(-c3ccccc3Cl)n2)cc1 | i | 5.2% | i | -14.9% | -2.1% | -24.2%
NC(Cc1ccc(C(F)(F)F)cc1)c1csc(Nc2ccc(C(=O)NCc3ccco3)cn2)n1 (configuration not stated) | i | 7.31µM* | u | u | 11.6µM* | 20µM*
Cc1ccc(-n2c(SCC(=O)N3CC(=O)Nc4ccccc43)nc3ccccc3c2=O)cc1 | 18.4µM* | -27.2% | u | 1.3% | -10.1% | -17.7%
COc1ccc(C2C(=O)N(C3CCCCC3)CC(=O)N2C2CCCCC2)cc1 (configuration not stated) | i | 6.6% | i | -18.3% | -1.1%[9.24 µM] | -5.2%
c1ccc(COc2ccc(OCCCNC3CCCC3)cc2)cc1 | u | u | u | u | 23.1µM* | -67.9%
Cc1ccc(NC(=O)c2ccc(-c3nn(C)c(=O)c4ccccc34)cc2)cc1 | 20.6µM* | 0.0% | i | -5.1% | -0.1% | -4.7%

Source: PubChem BioAssay
